# SSB-PriA inh: inhibitors of Klebsiella pneumoniae PriA binding to SSB C-terminal tail, primary screen, biochemical, AlphaScreen; PriA–SSB C-terminal tail interaction (Klebsiella pneumoniae); AlphaScreen SSBct-PriA binding, biotinylated peptide; inhibition, % at 33 µM; 430,000 compounds, 0.6% hits; AID 1272365, 2023; in the data active = inhibition mostly above about 37%, no sharp cut-off; inactive = mostly below about 20%;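 also: plate controls were negative control peptide for no effect and reference peptide for full effect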
# UGM FP inh: M. tuberculosis UGM enzyme inhibitors, primary screen, biochemical, fluorescence polarization, single point; UDP-galactopyranose mutase (Mycobacterium tuberculosis (strain ATCC 25618 / H37Rv)), …; purified UGM, fluorescence polarization probe displacement; inhibition, % at 10 µM; 320,000 compounds, 0.06% hits; in the data active = inhibition above about 10%, passing the limit was not always enough
# Mtb FBA inh: Mtb FBA enzyme inhibitors, primary screen, biochemical, fluorescence, strain H37Rv. Fructose-bisphosphate aldolase (Mycobacterium tuberculosis (strain ATCC 25618 / H37Rv)), …. purified M. tuberculosis FBA, fluorescence read-out. inhibition, % at 1 µM. 360,000 compounds, 2.3% hits; in the data active = inhibition above about 27%;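 also: 0% = vehicle and 100% = reference inhibitor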
# Target sequence (P9WQA3 whole entry, looked up): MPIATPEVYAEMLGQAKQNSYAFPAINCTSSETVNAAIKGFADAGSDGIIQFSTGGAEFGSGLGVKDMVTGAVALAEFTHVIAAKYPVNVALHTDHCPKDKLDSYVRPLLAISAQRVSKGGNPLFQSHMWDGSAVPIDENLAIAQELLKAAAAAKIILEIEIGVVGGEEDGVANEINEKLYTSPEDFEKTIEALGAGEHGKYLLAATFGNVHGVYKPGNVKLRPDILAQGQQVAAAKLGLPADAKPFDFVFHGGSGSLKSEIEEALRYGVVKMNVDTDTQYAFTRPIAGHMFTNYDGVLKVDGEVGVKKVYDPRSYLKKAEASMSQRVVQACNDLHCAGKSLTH
# Mtb bLac sens: beta-lactam sensitization of Mtb H37Rv, H37Rv. M. tuberculosis H37Rv growth with meropenem, percent inhibition. inhibition, % at 25 µM. 330,000 compounds, 0.27% hits; call rule not given here;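 also: growth measured after seven days incubation then overnight dye step; 0% = bacteria only wells and 100% = bacteria with antibiotic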
# GDH-TPI counter: GDH-TPI coupling enzyme inhibitors, primary screen, artefact control for M. tuberculosis FBA inhibitor project, biochemical, absorbance, full deck. GDH-TPI coupled enzyme counterscreen, NADH absorbance. inhibition, % at 4.8 µM. 360,000 compounds, 1.2% hits; in the data active = inhibition above about 30%;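 also: 0% = DMSO wells and 100% = wells lacking the enzyme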
# Rv3671c inh: Rv3671c serine protease inhibitors, primary screen, biochemical, fluorescence polarization, M. tuberculosis H37Rv; 320,000 compounds, 0.048% hits; P9WHR9; inhibition, % at 5.96 µM; in the data active = inhibition above about 38%;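 also: extracellular domain of Rv3671c used as enzyme; 0% = enzyme with DMSO and 100% = no enzyme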
# The depositor's hits bear a star; i = inactive; / = not tested or not shown; + = active, no number; ! = not confirmed by another sample. Hits are enriched below; roughly 3.2% of the tested compounds scored in any of these assays.
SMILES,SSB-PriA inh,UGM FP inh,Mtb FBA inh,Mtb bLac sens,GDH-TPI counter,Rv3671c inh
Nc1nccc(/C=C/c2c(F)cccc2Cl)n1,-5,-1,13,5,12,-7
CC(=O)Nc1sc2c(c1C(N)=O)CC(C)(C)NC2(C)C,8,/,/,/,/,/
Cc1nc2nc(N)nc(OCc3ccccc3)c2nc1C,-4,-2,161*,-1,7,0
COc1cn(CC(=O)NCc2ccc3c(c2)OCO3)c(CN2CCN(c3ccc(F)cc3)CC2)cc1=O,-13,/,/,/,/,/
CCCN1CCCc2cc(CCNC(=O)c3c(OC)cccc3OC)ccc21,80*,/,/,/,/,/
O=C(NN=Cc1ccc([N+](=O)[O-])cc1)c1ccc(NS(=O)(=O)c2cccs2)cc1,11,/,/,/,/,/
CN1N=C(C(=O)N=c2sc3ccccc3n2C)CCC1=O,-6,/,1,/,49*,/
COc1cc(/C=N/NC(=O)/C(=C\c2ccc3c(c2)OCO3)NC(=O)c2ccccc2)ccc1O,/,3,-4,8,47*,4
COc1ccc2oc(C(=O)OCC(=O)N3CCN(S(=O)(=O)c4ccc(C)cc4)CC3)c(C)c2c1,-28,0,23,-16,-2,-6
O=C1CCn2c1c(O)c1ccccc1c2=O,9,/,14,/,7,/
COc1ccc(C(CC(=O)c2ccco2)Sc2cccc3cccnc23)cc1OC (centres undefined),81*,/,/,/,/,/
Cc1cc(S(=O)(=O)Nc2ccccc2C(=O)O)ccc1F,-2,/,/,/,/,/
O=[N+]([O-])c1ccc(NCc2ccc(Cl)cc2)nc1,2,3,-3,0,34*,8
COc1ccc(/C=C2\Oc3cc(OCC(N)=O)cc(C)c3C2=O)c(OC)c1OC,-11,/,/,/,/,/
Nc1c(Cl)ncnc1N/N=C/c1cccnc1,i,-4,2,-2,40*,-6
COC(=O)c1ccc(Oc2c(C(F)(F)F)oc3c(CN4CCN(C)CC4)c(O)ccc3c2=O)cc1,2,0,-1,-19,16,0
O=C(Cn1cccc1)N1CCC(S(=O)(=O)c2ccccc2)CC1,3,/,/,/,/,/
CC1(CCc2ccc3c(c2)OCO3)NCCc2c1[nH]c1ccccc21 (centres undefined),-13,1,1,-2,-3,7
CC(=NNC(=O)c1ccccc1)c1ccc(C)c([N+](=O)[O-])c1,-12,/,/,/,/,/
C=CC(=O)Nc1cccc(N(C)c2ccnc(Nc3ccc(N4CCN(C)CC4)cc3)n2)c1,57*,/,3,/,4,/
CCCc1cc(=O)oc2cc(C)cc(OCC(=O)Nc3ccc(S(N)(=O)=O)cc3)c12,9,3,19,5,7,-5
CCN1CCN(c2ncnc3c2sc(=S)n3-c2ccccc2)CC1,-14,-2,2,-12,39*,-6
O=C(N/N=C/c1ccncc1)c1cc2c(ccc3ccccc32)o1,/,-1,3,32,47*,-15
COc1ccc(/C=N\NC(=O)c2c(C)nc3ccc(Br)cn23)cc1,/,-1,0,-2,43*,6
CN(C)c1ccc(/C=C/c2nc3ccccc3c(=O)n2-c2ccc(C(=O)O)cc2)cc1,-20,-16,-8,1,20,-13
SMILES,SSB-PriA inh,UGM FP inh,Mtb FBA inh,Mtb bLac sens,GDH-TPI counter,Rv3671c inh
COc1cccc(-c2cc(N3CCN(C(=O)c4ccoc4)CC3)n3nc(-c4cccc(Cl)c4)cc3n2)c1,/,/,2,/,9,/
O=C(Nc1ccc(Nc2ccc(-n3cccn3)nn2)cc1)c1ccco1,89*,/,/,/,/,/
Cc1ccc(C(=O)NNC(=S)NC(=O)c2ccccc2)cc1,-2,1,-3,98,31*,1
CCCn1cnc2c(oc3ccccc32)c1=O,-6,3,2,-3,0,/
O=C(O)c1cccc(Cn2c(Cl)c(C=NNC(=O)c3ccccc3)sc2=O)c1,-5,/,/,/,/,/
CCOC(=O)N=Nc1c(O)n(C)c2ccccc12,0,-1,-1,-6,13,10
CCC[N+](CC#CCO)(CC#Cc1ccccc1)CCC,-1,0,146*,0,3,2
O=C(Nc1ccc2c(c1)CN(C(=O)c1ccco1)CC2)c1c(F)cccc1Cl,-6,/,/,/,/,/
O=C(C=NNC(=O)c1ccccc1Br)c1ccccc1,2,/,/,/,/,/
O=C(CN1CCCC1)N1CCCc2c1c(=O)oc1ccc(OCc3ccccc3)cc21,3,3,21,-2,34*,-1
Cc1ccc(CNc2nc3ccccc3n3cnnc23)cc1,98*,1,7,0,10,2
O=C(CN1CCCCC1)Nc1cccc(Cl)c1,-15,1,2,-4,-8,2
CCOC(=O)c1ccc(NS(=O)(=O)c2c(C)nc3sccn3c2=O)cc1,-8,2,2,-3,35*,-6
CC(=O)c1cccc(NC(=O)CSc2ccc(-c3ccccn3)nn2)c1,48*!,2,3,100,8,5
CCN(CC)CCCN(Cc1cc2cc3c(cc2[nH]c1=O)OCO3)C(=O)Nc1ccccc1OC,5,0,12,0,32*,-2
Cc1ccc(Cl)cc1S(=O)(=O)NCC1CCN(C2CCCC2)CC1,-4,/,/,/,/,/
CCOC(=O)c1sc2c(c1C)C(c1cccs1)C1=C(CCCC1=O)N2 (centres undefined),21,6,+,17,11,-1
Cc1cc(=O)oc2c(CN3CCCC3)c(O)ccc12,-9,-1,+,3,19,10
CCCN1CCCc2cc(CCNS(=O)(=O)c3cc(C)c(C)cc3OC)ccc21,60*,/,/,/,/,/
COc1cc(C=NNC(=O)c2ccc(-n3cccc3)cc2)ccc1O,16,/,/,/,/,/
CCCN1CCCc2cc(CCNC(=O)c3ccccc3)ccc21,57,/,/,/,/,/
CC(=O)c1cccc(Nc2cc(C)nc3ccccc23)c1,2,7,-6,-7,32*,5
Cn1cc(CC(=O)NCC2CCCN2c2ccccc2)c2ccccc21 (centres undefined),39*,/,/,/,/,/
N#Cc1nc(COc2ccccc2)oc1N1CCCC1,14,0,3,-1,2,-2
O=c1[nH]nc(N/N=C/c2ccccc2OC(F)F)c(=O)[nH]1,/,0,3,0,42*,-1
Cc1ccc2nc(-c3ccc(NC(=O)COC(=O)c4ccco4)cc3)sc2c1,-17,2,10,6,21,-15
O=C(CSc1nccn1-c1ccc(F)cc1)Nc1ccccc1C(F)(F)F,15,/,/,/,/,/
O=C(O)c1ccccc1NC(=O)c1cc2ccccc2oc1=O,-16,2,1,6,50*,/

# Screens deposited in PubChem BioAssay by several laboratories.
